In the supplement of paper PMC11006884:
The full data set covers some 6,500 targets. This sample favours those with a hit. About 2% of all pairs of compound and target were hits.

Compound: COC(=O)C#Cc1ccccc1 [methyl 3-phenylpropiolate]
Assay: log2 ratio of iodoacetamide-alkyne labeling of the cysteine site, DMSO over compound (competition); higher = stronger covalent engagement of the cysteine by the compound, active = 1 or more
Conditions: 500 µM; treatment time 1 h; system: HEK293T cell lysate
Outline: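 The log2 competition ratio per cysteine is defined as mean reporter intensity in control channels over mean reporter intensity in compound channels. Lysate from HEK293T cells (2 mg/mL) received electrophile (500 µM) or vehicle for 1 h at ambient temperature, followed by iodoacetamide alkyne for 1 h. Samples were clicked to sCIP-TMT reagents, pooled, trypsin-digested overnight at 37 °C, streptavidin-enriched, acid-eluted and run on Orbitrap Eclipse LC-MS/MS with FAIMS, with quantification in FragPipe. Three replicates with duplicate channels were used, and any cysteine quantified in only one replicate was excluded.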

UniProt P07195, sequence (P07195 whole entry, looked up): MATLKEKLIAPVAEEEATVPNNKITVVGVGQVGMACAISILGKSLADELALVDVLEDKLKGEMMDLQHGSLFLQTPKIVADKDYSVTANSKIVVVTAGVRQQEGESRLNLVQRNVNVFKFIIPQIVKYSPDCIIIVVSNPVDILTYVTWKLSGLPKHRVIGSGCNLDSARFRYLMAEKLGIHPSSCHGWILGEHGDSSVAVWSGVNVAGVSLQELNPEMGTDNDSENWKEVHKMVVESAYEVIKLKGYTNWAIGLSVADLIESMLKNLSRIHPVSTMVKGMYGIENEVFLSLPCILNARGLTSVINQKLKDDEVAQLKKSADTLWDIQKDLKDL
UniProt P14625, sequence (P14625 whole entry, looked up): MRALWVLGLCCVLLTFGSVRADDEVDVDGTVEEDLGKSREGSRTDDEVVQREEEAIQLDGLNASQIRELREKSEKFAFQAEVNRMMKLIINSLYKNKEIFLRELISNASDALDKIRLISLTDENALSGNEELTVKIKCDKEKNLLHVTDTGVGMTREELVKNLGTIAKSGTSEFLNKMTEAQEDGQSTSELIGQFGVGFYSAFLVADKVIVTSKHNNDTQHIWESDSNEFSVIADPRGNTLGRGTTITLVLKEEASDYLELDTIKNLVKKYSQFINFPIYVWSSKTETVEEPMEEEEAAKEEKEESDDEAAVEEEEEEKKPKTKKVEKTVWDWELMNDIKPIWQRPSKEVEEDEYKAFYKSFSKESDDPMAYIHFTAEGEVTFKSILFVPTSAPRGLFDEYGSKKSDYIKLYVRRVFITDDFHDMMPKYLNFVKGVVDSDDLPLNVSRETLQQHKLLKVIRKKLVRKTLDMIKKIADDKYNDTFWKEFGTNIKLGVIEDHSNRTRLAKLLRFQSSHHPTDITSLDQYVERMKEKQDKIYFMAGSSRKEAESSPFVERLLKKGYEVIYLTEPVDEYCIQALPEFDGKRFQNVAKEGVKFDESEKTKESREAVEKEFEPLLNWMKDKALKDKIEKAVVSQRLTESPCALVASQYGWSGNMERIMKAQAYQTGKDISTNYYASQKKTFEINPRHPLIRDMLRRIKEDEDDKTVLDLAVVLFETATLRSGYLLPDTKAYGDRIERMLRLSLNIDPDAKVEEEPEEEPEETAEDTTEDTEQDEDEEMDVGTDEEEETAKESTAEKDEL
UniProt P15924, sequence (P15924 whole entry, looked up): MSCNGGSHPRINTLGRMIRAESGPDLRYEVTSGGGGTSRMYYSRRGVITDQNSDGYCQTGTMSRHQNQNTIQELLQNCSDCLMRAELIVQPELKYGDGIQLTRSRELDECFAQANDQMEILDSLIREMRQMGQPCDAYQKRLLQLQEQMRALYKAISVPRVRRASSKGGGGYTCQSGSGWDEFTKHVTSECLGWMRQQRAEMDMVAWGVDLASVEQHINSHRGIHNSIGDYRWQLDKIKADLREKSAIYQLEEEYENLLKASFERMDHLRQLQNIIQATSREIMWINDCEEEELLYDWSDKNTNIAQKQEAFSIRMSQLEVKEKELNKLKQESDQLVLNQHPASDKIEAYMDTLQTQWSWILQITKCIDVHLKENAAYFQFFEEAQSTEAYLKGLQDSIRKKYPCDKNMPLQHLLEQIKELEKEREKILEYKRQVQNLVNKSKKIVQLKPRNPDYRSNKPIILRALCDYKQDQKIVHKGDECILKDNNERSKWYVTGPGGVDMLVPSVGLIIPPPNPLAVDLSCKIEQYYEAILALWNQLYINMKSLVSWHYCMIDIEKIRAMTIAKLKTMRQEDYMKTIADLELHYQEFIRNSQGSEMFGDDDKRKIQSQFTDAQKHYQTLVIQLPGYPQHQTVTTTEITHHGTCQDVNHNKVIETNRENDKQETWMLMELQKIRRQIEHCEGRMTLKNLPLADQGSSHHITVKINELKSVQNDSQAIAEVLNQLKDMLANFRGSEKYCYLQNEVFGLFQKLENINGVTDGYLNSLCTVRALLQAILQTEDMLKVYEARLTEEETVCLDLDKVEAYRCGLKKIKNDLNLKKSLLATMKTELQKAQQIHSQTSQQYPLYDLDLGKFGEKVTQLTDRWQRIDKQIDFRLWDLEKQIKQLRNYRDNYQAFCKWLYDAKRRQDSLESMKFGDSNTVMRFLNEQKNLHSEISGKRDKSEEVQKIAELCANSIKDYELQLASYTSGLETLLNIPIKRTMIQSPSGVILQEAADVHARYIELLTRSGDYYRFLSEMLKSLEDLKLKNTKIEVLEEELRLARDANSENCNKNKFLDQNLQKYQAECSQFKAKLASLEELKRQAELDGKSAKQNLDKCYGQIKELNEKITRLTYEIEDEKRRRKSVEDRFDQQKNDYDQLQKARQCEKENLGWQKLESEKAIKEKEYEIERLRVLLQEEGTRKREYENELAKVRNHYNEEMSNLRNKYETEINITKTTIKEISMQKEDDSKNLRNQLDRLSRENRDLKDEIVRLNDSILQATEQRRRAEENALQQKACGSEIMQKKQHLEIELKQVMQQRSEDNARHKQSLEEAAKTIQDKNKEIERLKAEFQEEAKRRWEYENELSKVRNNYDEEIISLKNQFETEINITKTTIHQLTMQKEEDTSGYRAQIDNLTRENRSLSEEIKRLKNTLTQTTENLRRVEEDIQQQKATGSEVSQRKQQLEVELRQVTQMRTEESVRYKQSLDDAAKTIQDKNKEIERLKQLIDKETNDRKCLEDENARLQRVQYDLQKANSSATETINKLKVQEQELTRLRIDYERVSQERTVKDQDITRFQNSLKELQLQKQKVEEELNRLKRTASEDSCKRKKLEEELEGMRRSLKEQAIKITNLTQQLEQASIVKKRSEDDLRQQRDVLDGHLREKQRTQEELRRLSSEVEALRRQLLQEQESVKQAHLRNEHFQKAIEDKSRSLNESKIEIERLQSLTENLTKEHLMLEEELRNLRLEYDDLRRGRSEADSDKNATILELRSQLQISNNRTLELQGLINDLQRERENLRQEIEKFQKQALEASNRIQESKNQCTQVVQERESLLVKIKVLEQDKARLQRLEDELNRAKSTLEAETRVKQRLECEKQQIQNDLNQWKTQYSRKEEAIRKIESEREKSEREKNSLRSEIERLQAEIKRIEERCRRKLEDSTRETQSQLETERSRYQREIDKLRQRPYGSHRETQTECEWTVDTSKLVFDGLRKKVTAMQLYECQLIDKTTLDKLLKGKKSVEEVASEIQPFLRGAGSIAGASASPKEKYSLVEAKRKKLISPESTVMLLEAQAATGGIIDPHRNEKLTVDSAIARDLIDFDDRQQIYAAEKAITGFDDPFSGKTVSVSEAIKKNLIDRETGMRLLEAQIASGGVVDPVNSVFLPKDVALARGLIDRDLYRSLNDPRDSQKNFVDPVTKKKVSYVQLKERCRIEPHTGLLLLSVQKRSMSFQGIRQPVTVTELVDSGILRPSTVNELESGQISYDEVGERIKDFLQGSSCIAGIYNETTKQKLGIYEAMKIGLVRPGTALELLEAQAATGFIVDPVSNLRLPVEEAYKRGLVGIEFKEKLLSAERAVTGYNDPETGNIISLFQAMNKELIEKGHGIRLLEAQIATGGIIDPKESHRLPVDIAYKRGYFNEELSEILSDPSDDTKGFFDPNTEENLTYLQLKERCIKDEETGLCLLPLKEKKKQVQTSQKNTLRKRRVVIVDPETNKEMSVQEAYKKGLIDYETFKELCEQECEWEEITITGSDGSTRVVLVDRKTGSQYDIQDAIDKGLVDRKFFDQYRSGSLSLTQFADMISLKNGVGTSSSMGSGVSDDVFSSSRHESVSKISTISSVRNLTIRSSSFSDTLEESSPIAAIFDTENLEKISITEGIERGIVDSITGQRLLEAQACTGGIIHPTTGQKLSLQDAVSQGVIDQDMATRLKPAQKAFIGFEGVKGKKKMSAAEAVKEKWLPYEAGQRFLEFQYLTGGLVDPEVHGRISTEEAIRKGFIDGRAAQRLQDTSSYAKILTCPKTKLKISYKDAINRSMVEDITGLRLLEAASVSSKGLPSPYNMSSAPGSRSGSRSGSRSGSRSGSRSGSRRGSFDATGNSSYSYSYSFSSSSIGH
UniProt P37802, sequence (P37802 whole entry, looked up): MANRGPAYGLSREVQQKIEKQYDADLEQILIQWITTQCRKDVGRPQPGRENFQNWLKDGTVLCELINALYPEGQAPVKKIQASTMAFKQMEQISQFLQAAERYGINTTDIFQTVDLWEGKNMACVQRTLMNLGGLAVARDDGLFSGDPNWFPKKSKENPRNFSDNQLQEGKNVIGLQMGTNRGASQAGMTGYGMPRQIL
UniProt P06132, sequence (P06132 whole entry, looked up): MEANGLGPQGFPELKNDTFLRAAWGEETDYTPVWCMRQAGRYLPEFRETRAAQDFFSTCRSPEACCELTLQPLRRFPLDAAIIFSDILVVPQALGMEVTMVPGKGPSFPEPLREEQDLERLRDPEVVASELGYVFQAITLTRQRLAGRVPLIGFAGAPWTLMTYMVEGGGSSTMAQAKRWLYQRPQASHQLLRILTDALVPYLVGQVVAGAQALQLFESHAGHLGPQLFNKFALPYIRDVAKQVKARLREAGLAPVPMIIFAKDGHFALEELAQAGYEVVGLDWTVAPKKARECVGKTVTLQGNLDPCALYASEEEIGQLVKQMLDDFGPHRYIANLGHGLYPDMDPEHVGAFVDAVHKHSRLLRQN
UniProt P50502, sequence (P50502 whole entry, looked up): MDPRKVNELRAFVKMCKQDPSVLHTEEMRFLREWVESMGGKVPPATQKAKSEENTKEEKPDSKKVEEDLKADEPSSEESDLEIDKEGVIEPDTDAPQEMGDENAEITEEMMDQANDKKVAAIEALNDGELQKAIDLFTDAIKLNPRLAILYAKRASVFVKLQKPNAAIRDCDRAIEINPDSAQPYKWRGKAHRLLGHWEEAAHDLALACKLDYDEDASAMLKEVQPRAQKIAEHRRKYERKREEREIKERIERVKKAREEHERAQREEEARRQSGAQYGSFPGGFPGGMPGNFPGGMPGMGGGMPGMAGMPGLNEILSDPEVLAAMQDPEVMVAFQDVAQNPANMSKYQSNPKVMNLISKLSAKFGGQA

log2 ratio of iodoacetamide-alkyne labeling, inactive:
CPSF4 C110 (UniProt O95639) -0.138
PARP1 C128 (UniProt P09874) 0.229
ST13 C209 (UniProt P50502) 0.272
MAP1B C73 (UniProt P46821) 0.173
LDHB C294 (UniProt P07195) -0.0731
TAGLN2 C38 (UniProt P37802) -0.0194
HSP90B1 C645 (UniProt P14625) -0.0466
UROD C308 (UniProt P06132) 0.28
UniProt P26639_C107 0.12
IQGAP1 C781 (UniProt P46940) 0.821
CCT4 C337 (UniProt P50991) 0.0635
NT5C2 C181 (UniProt P49902) 0.0722
UniProt P26639_C343 0.143
RPL3 C253 (UniProt P39023) 0.582
SEC24B C562 (UniProt O95487) 0.735
MAP1B C2065 (UniProt P46821) 0.623
PPP2R1B C306 (UniProt P30154) 0.0579

log2 ratio of iodoacetamide-alkyne labeling, active:
DSP C174 (UniProt P15924) 1.06
UniProt P0DN79_C15 2.27
VDAC2 C227 (UniProt P45880) 1.39
HSPD1 C442 (UniProt P10809) 1.2
VDAC2 C13 (UniProt P45880) 1.11
